What all share (assay): DAPPL (digital affinity profiling via proximity ligation, sequencing); 10 mM Tris-HCl pH 7.5, 50 mM NaCl, 1 mM DTT, 4% glycerol, room temperature, 30 min; GST-TFs on glutathione beads, 16-mer random dsDNA library, 0.1% formaldehyde crosslink after washing; high values mean tight binding
The target of one experiment is T1, FLI1 (Homo sapiens, UniProt Q01543 1-452).
T1 sequence: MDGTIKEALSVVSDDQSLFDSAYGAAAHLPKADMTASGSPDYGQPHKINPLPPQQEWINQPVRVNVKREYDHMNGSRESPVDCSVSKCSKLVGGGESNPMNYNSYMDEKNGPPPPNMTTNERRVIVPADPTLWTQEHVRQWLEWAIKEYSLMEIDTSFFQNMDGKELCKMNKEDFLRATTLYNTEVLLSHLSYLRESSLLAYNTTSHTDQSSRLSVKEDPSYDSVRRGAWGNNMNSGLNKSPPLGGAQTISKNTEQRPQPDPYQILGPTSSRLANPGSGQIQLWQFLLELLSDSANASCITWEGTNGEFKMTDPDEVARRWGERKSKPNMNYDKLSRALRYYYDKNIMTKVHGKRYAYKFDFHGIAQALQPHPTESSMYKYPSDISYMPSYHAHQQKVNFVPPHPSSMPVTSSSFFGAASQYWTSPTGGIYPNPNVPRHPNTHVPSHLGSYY
The conditions noted are these: protein: recombinant; tags: N-terminal GST; dsDNA, one strand shown. The method, boiled down: (§1)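 Sequencing on an Illumina NextSeq500 followed washing, crosslinking with 0.1% formaldehyde, proximity ligation (BsaI/T4 ligase, 1 h, 37 °C) and PCR amplification of pools that had been incubated for 30 min at room temperature with 200 nmole of a random double-stranded 16-mer DNA library in Tris/NaCl/DTT/glycerol buffer. Each pool held DNA-barcoded human transcription factors, expressed in yeast as GST fusions and captured on glutathione beads, plus a tag-only sample. Binding signal is a hexamer's read frequency for a factor divided by its frequency in the tag-only sample.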

The next experiment deals with T2, ELK1 (Homo sapiens, UniProt P19419 1-428).
T2 sequence: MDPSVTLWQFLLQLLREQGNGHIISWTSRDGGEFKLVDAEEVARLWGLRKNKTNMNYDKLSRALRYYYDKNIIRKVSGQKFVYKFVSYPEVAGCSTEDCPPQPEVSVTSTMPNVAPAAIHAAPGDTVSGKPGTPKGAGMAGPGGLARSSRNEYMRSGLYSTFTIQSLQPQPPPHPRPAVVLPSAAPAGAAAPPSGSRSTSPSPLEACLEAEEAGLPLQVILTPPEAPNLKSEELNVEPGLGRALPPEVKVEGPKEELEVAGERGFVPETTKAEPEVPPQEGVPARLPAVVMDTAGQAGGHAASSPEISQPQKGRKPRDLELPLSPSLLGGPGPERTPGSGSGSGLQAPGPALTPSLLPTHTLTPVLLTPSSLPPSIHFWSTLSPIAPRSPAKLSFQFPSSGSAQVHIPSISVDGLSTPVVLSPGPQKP
The conditions noted are these: protein: recombinant; tags: N-terminal GST; dsDNA, one strand shown. The method, boiled down:
as §1

Another experiment addresses T3, GABPA (Homo sapiens, UniProt Q06546 1-454).
T3 sequence: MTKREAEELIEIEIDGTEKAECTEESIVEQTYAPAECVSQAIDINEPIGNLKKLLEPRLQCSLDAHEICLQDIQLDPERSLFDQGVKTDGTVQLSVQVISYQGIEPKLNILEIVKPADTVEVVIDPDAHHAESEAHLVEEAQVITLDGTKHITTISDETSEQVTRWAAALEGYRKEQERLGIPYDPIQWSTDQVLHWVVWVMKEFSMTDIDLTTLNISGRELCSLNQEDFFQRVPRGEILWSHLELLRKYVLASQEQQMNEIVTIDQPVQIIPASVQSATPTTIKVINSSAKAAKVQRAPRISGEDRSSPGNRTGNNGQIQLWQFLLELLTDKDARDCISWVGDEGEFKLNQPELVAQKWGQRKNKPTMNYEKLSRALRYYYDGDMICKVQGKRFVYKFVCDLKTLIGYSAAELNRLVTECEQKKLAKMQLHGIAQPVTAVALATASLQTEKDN
Particulars: protein: recombinant; tags: N-terminal GST; dsDNA, one strand shown. The gist of the method:
as §1

In the next experiment the target is T4, ERG (Homo sapiens, UniProt P11308 1-479).
T4 sequence: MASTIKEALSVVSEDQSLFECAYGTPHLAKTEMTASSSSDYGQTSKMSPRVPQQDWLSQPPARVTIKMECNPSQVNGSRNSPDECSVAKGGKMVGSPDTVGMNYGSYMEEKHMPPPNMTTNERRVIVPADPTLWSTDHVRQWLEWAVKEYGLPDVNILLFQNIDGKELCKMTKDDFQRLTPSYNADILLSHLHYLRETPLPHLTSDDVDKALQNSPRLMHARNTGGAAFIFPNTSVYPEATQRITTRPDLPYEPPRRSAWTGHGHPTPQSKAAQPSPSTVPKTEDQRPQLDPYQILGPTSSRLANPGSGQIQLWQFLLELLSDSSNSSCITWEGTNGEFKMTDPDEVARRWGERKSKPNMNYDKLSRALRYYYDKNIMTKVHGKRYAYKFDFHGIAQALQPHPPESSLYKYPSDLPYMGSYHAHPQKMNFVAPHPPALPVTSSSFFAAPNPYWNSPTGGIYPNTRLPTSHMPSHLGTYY
The conditions noted are these: protein: recombinant; tags: N-terminal GST; dsDNA, one strand shown. The gist of the method:
as §1

Another experiment addresses ELF1 (Homo sapiens, UniProt P32519 1-619). The conditions noted are these: protein: recombinant; tags: N-terminal GST; dsDNA, one strand shown. The method, boiled down: as §1
A further experiment addresses T5, EHF (Homo sapiens, UniProt Q9NZC4 1-300).
T5 sequence: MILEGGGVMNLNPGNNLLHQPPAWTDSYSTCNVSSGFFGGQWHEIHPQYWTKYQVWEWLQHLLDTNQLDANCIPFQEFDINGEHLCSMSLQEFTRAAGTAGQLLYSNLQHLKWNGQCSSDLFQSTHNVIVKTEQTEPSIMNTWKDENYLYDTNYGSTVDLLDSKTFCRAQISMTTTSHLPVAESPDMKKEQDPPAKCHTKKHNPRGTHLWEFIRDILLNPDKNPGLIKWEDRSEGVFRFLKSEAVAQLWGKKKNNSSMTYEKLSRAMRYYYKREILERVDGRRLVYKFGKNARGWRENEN
The conditions noted are these: protein: recombinant; tags: N-terminal GST; dsDNA, one strand shown. The method, boiled down:
as §1

The target of a further experiment is SPI1 (Homo sapiens, UniProt P17947 1-270). The conditions noted are these: protein: recombinant; tags: N-terminal GST; dsDNA, one strand shown. The gist of the method:
as §1

Another experiment deals with SPIB (Homo sapiens, UniProt Q01892 1-262). The conditions noted are these: protein: recombinant; tags: N-terminal GST; dsDNA, one strand shown. The gist of the method:
as §1

The next experiment addresses T6, ELK3 (Homo sapiens, UniProt P41970 1-407).
T6 sequence: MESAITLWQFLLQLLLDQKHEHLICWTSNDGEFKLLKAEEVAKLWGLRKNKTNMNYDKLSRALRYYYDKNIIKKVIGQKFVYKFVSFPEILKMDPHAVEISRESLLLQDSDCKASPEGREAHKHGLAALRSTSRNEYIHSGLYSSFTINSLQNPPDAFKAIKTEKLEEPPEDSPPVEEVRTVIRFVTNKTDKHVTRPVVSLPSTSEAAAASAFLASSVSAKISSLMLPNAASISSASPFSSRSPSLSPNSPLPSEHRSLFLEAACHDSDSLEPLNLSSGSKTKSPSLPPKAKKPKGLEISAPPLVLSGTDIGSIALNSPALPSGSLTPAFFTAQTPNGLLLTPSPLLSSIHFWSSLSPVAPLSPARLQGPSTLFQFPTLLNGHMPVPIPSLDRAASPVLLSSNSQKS
Particulars: protein: recombinant; tags: N-terminal GST; dsDNA, one strand shown. The method, boiled down:
as §1

The next experiment concerns the target T7, FEV (Homo sapiens, UniProt Q99581 1-238).
T7 sequence: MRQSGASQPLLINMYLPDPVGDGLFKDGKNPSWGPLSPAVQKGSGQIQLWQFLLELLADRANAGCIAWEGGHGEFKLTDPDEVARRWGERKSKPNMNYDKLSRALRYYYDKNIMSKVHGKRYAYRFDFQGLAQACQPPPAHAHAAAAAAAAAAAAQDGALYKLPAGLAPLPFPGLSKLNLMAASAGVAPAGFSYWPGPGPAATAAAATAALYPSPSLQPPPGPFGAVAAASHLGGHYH
The conditions noted are these: protein: recombinant; tags: N-terminal GST; dsDNA, one strand shown. The method, boiled down: as §1

Another experiment has as its target ETV5 (Homo sapiens, UniProt P41161 1-510). Particulars: protein: recombinant; tags: N-terminal GST; dsDNA, one strand shown. The gist of the method:
as §1

Another experiment addresses HSF1 (Homo sapiens, UniProt Q00613 1-529). The conditions noted are these: protein: recombinant; tags: N-terminal GST; chain copies: 3; dsDNA, one strand shown. The method, boiled down:
as §1

Another experiment deals with T8, SPIC (Homo sapiens, UniProt Q8N5J4 1-248).
T8 sequence: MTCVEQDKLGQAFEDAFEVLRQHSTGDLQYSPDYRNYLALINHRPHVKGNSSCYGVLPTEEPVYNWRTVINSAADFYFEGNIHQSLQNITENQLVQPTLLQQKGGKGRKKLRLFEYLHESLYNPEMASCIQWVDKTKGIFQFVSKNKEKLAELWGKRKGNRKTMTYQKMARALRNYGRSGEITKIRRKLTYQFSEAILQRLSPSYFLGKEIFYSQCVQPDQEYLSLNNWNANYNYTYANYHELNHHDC
The conditions noted are these: protein: recombinant; tags: N-terminal GST; dsDNA, one strand shown. The gist of the method:
as §1

The next experiment addresses ELF4 (Homo sapiens, UniProt Q99607 1-663). The conditions noted are these: protein: recombinant; tags: N-terminal GST; dsDNA, one strand shown. The method, boiled down: as §1
For another experiment, the target named is T9, ELK4 (Homo sapiens, UniProt P28324-2 1-405).
T9 sequence: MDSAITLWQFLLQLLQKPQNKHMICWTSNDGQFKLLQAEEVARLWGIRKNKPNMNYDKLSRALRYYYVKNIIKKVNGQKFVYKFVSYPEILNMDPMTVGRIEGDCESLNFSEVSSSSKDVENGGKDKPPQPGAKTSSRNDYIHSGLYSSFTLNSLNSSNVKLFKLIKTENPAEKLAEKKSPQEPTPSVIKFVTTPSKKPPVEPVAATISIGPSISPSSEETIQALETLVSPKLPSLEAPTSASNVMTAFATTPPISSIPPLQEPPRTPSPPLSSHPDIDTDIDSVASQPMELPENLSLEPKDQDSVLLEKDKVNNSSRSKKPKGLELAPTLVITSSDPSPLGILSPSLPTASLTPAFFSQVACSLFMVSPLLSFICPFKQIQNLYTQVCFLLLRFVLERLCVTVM
Particulars: protein: recombinant; tags: N-terminal GST; dsDNA, one strand shown. The gist of the method: as §1

The target of another experiment is T10, ETV2 (Homo sapiens, UniProt O00321 1-342).
T10 sequence: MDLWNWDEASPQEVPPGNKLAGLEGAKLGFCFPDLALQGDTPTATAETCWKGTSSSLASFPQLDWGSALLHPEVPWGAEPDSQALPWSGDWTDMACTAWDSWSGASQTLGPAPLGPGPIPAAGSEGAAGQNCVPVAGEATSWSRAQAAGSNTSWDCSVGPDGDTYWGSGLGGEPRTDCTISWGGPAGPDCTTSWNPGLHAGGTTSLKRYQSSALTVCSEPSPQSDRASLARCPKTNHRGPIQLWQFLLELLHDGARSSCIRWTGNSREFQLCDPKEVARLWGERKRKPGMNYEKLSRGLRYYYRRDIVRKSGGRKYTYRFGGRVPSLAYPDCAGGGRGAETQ
The conditions noted are these: protein: recombinant; tags: N-terminal GST; dsDNA, one strand shown. The gist of the method:
as §1

The target of another experiment is T11, ELF3 (Homo sapiens, UniProt P78545 1-371).
T11 sequence: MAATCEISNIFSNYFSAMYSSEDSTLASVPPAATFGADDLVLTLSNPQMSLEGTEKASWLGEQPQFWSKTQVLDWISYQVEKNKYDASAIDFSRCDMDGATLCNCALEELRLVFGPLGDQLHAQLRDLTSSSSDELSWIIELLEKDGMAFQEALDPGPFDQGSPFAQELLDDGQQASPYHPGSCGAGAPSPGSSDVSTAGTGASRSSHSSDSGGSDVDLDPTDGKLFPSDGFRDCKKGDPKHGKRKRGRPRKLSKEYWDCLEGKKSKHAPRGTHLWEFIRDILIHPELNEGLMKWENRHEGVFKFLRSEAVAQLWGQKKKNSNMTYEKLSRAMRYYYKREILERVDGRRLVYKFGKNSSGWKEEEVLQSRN
The conditions noted are these: protein: recombinant; tags: N-terminal GST; dsDNA, one strand shown. The gist of the method: as §1

For the next experiment, the target named is ETV1 (Homo sapiens, UniProt P50549 1-477). Particulars: protein: recombinant; tags: N-terminal GST; dsDNA, one strand shown. The method, boiled down: as §1
ETV1, sequence (P50549 whole entry): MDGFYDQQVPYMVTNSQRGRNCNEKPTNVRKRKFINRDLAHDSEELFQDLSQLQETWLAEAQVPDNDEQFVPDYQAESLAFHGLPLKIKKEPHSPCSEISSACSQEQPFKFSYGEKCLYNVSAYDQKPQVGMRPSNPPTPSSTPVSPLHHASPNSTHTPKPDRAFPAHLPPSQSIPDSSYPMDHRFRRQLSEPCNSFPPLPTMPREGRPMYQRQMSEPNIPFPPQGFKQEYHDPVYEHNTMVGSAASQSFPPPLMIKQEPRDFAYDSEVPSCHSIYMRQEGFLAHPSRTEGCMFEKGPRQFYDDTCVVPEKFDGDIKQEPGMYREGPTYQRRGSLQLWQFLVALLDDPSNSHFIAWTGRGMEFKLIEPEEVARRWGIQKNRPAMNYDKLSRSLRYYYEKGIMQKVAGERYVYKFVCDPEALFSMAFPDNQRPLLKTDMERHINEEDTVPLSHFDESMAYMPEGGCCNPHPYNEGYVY

ETV5, sequence (P41161 whole entry): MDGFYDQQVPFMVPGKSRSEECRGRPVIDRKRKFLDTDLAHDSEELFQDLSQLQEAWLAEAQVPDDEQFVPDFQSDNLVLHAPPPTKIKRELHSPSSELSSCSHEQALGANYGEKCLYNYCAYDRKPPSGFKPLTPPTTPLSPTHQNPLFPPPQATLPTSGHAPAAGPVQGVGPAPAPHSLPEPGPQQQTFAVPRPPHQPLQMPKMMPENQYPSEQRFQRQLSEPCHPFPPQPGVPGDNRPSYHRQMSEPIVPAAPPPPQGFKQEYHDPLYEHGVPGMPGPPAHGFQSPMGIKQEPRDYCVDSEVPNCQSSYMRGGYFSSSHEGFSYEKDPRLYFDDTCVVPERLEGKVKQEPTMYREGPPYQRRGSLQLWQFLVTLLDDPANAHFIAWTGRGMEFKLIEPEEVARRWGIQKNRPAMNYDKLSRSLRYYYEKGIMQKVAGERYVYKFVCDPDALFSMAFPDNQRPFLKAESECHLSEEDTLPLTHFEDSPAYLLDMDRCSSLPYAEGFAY
ELF1, sequence (P32519 whole entry): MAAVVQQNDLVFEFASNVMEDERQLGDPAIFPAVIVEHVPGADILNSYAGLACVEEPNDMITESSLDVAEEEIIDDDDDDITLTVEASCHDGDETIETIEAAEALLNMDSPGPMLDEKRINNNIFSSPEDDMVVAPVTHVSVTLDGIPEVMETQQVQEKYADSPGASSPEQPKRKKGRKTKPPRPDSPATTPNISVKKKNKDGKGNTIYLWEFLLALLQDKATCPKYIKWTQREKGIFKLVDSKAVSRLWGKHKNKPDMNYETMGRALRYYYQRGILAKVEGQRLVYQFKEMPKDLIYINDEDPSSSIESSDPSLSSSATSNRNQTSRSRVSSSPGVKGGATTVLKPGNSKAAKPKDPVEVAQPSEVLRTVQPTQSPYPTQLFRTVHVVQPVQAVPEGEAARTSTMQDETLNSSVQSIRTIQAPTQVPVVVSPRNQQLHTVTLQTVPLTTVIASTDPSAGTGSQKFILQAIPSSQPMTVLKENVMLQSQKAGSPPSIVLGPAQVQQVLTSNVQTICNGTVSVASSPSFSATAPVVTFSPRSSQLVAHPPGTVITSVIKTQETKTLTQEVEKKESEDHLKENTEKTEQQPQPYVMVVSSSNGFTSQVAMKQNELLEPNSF
ELF4, sequence (Q99607 whole entry): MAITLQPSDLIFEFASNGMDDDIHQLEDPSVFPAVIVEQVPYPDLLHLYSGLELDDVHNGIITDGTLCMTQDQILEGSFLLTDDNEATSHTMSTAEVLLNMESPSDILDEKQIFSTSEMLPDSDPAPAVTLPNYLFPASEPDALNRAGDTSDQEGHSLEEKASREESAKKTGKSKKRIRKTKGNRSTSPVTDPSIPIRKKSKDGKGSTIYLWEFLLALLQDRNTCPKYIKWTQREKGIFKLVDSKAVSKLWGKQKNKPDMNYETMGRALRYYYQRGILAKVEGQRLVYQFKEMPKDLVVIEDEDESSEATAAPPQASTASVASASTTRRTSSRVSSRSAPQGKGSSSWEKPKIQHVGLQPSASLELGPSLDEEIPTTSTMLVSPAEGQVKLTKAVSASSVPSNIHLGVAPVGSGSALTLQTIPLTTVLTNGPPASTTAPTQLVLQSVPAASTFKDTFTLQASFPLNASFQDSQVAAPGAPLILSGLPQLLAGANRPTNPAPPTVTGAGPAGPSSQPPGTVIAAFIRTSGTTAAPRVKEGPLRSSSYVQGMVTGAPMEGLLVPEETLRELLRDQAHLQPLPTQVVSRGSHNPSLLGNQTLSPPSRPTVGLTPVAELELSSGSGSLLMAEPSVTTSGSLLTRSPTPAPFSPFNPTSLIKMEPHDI
HSF1, sequence (Q00613 whole entry): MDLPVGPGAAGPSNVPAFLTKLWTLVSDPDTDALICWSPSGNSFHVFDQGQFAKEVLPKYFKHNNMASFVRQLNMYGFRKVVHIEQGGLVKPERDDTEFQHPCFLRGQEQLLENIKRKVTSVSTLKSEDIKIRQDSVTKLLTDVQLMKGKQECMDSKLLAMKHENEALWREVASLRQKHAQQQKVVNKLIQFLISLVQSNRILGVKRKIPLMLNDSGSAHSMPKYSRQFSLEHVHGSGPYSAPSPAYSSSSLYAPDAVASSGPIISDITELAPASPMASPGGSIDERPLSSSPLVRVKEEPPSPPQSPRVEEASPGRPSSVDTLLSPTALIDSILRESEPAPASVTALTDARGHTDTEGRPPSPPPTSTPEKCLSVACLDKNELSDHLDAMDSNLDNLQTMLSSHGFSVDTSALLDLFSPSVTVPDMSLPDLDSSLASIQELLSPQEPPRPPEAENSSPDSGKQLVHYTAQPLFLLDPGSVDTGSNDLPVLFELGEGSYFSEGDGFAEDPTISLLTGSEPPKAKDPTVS
SPIB, sequence (Q01892 whole entry): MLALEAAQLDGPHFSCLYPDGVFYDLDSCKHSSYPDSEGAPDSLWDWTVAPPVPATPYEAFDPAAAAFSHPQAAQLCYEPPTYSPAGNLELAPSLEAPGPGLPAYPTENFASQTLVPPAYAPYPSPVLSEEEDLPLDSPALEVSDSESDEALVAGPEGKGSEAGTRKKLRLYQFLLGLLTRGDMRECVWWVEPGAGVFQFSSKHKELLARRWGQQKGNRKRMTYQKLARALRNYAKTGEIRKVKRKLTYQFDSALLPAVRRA

Turning to CCACTC, the binding signal in the experiment with FLI1 was 1.23 fold enrichment (6-mer frequency, TF over GST control); in the experiment with ELK1 it was 1.32 fold enrichment (6-mer frequency, TF over GST control); with GABPA it was 1.29 fold enrichment (6-mer frequency, TF over GST control); with ERG, 1.19 fold enrichment (6-mer frequency, TF over GST control); in the experiment with ELF1, 1.28 fold enrichment (6-mer frequency, TF over GST control); in the experiment with EHF, 1.16 fold enrichment (6-mer frequency, TF over GST control). The binding signal is 1.09 fold enrichment (6-mer frequency, TF over GST control) with SPI1; 1.16 fold enrichment (6-mer frequency, TF over GST control) with SPIB; 1.3 fold enrichment (6-mer frequency, TF over GST control) with ELK3; 1.27 fold enrichment (6-mer frequency, TF over GST control) with FEV; 1.23 fold enrichment (6-mer frequency, TF over GST control) with ETV5; 1.05 fold enrichment (6-mer frequency, TF over GST control) with HSF1. Also, the binding signal is 1.27 fold enrichment (6-mer frequency, TF over GST control) in the experiment with SPIC; 1.29 fold enrichment (6-mer frequency, TF over GST control) with ELF4; 1.49 fold enrichment (6-mer frequency, TF over GST control) in the experiment with ELK4; 1.18 fold enrichment (6-mer frequency, TF over GST control) with ETV2; 1.14 fold enrichment (6-mer frequency, TF over GST control) in the experiment with ELF3; 1.17 fold enrichment (6-mer frequency, TF over GST control) in the experiment with ETV1.
